# Measured values from paper PMC5540273 (PLoS ONE, 2017).
# Tests used:
# Settings in all cases: concentration: 1 μM,replicates: in singlicate; n = 1
# [1] = system: RPS6KA4(Kin.Dom.1-N-terminal)
# [2] = system: RPS6KA4(Kin.Dom.2-C-terminal)
# [3] = system: RPS6KA5(Kin.Dom.1-N-terminal)
# [4] = system: RPS6KA5(Kin.Dom.2-C-terminal)
# [5] = system: T1, RSK1(Kin.Dom.1-N-terminal)
# T1 construct: gene RPS6KA1
# [6] = system: T2, RSK1(Kin.Dom.2-C-terminal)
# T2 construct: gene RPS6KA1
# [7] = system: T3, RSK2(Kin.Dom.1-N-terminal)
# T3 construct: gene RPS6KA3
# [8] = system: T4, RSK2(Kin.Dom.2-C-terminal)
# T4 construct: gene RPS6KA3
# [9] = system: T5, RSK3(Kin.Dom.1-N-terminal)
# T5 construct: gene RPS6KA2
# [10] = system: T6, RSK3(Kin.Dom.2-C-terminal)
# T6 construct: gene RPS6KA2
# 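Also: KINOMEscan kinase panel screen.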
SMILES,%Inh [1] [%],%Inh [2] [%],%Inh [3] [%],%Inh [4] [%],%Inh [5] [%],%Inh [6] [%],%Inh [7] [%],%Inh [8] [%],%Inh [9] [%],%Inh [10] [%]
c1ccc(Oc2ccc(Nc3ccnc4ccc(-c5ccccn5)cc34)cc2)cc1 [GW407034],11,0,3,0,10,0,7,8,19,0
Cc1cccc(-c2nc(Nc3ccncc3)c3sccc3n2)n1 [GW869641],30,7,19,0,2,8,41,50,7,21
FC(F)(F)c1cc(Br)cc(Nc2nccc(-c3cnn4ncccc34)n2)c1 [GW810578],0,0,0,0,0,0,17,0,3,9
NC(=O)Nc1sc(-c2ccc(F)cc2)cc1C(N)=O [GW789449],46,7,0,0,54,33,68,45,21,7
C[C@@H]1CNc2c(sc3ccc4nc(-c5ccc(O)cc5)ccc4c23)C(=O)N1,6,98.8,2,17,6,12,58,70,12,47
CC(C(=O)NC1CCN(c2ccnc(Nc3ccc(F)cc3)n2)C1)c1ccc(Cl)cc1 (centres unmarked) [GSK1379713],6,5,0,0,0,0,0,17,0,0
Cc1ccc(Nc2ccnc(Nc3ccc4c(c3)CS(=O)(=O)C4)n2)cc1O.Cl [GW579362],15,0,0,18,20,7,0,55,47,11
CN(c1ccc2c(c1)nc(NCc1ccc(F)cc1)n2C)c1ccnc(Nc2ccc(CS(C)(=O)=O)cc2)n1.Cl [GW813244],12,0,0,4,0,32,31,0,9,28
CC(=O)Nc1nc2cnc(Nc3cc(NC(=O)c4cccc(CC(C)(C)C#N)c4)ccc3C)nc2s1,0,2,13,0,5,0,0,26,0,0
C[C@@H]1CCN(C(=O)N2CCCC2)C[C@@H]1N(C)c1ncnc2[nH]ccc12,0,2,0,0,0,14,10,0,0,22
Cl.c1ccc(Oc2ccc(Nc3ccnc4cc(-c5ccc(CN6CCNCC6)o5)ccc34)cc2)nc1 [GW567142],0,0,0,14,2,16,0,0,0,9
COC(=O)Nc1nc2cc(Oc3ccc(NC(=O)Nc4cc(C(F)(F)F)ccc4Cl)cc3)ccc2[nH]1.Cl [GW697465],0,0,14,0,0,0,0,10,21,13
Cn1ccc2ncnc(Oc3ccc(NC(=O)Nc4ccnc(C(F)(F)F)c4)c(Cl)c3)c21,0,7,3,7,0,9,0,35,0,1
CCOC(=O)N1CCC(n2cnc(-c3ccc(F)cc3)c2-c2ccnc(N)n2)CC1 [SB-219952],6,7,1,0,11,32,23,0,8,36
CCn1c(-c2nonc2N)nc2cncc(Br)c21 [SB-738004],3,86,–,–,0,38,50,27,9,6
C[C@@H](Oc1cc(-n2cnc3cc(-c4cnn(C)c4)ccc32)sc1C(N)=O)c1ccccc1Cl [GSK580432],82,0,5,6,45,0,60,2,77,0
CCn1c(-c2nonc2N)nc2cncc(CNC3CCNCC3)c21.Cl [SB-747651],44,6,78,0,21,0,16,6,7,9

SMILES,%Inh [1] [%],%Inh [2] [%],%Inh [3] [%],%Inh [4] [%],%Inh [5] [%],%Inh [6] [%],%Inh [7] [%],%Inh [8] [%],%Inh [9] [%],%Inh [10] [%]
CS(=O)c1ccc(-c2coc3ccc(-c4n[nH]c(=O)o4)cc23)cc1 (centres unmarked),26,85,13,14,0,36,13,0,9,28
CNC(=O)c1ccccc1Nc1nc(Nc2cccc(CS(C)(=O)=O)c2)ncc1C.O=CO [GSK1520489],95.7,0,43,0,96.5,43,99.9,12,99,0
CCCC(=O)Nc1n[nH]c2ncccc12 [SB-601436],3,3,0,0,0,0,19,0,0,0
COc1cccc(OC)c1C(=O)Nc1cccc(-c2nn3ccccc3c2-c2ccnc(Nc3cccc(F)c3)n2)c1 [GSK361065],8,14,0,0,36,0,0,13,6,15
Cc1ccc2c(-c3ccnc(Nc4ccc(C(F)(F)F)cc4)n3)cnn2n1 [GW819776],28,0,0,0,19,8,53,0,0,7
Cc1ccc(C(=O)Nc2ccc(Oc3ccc4nc(NC(=O)C5CC5)cn4c3)c(F)c2)c(=O)n1-c1ccccc1,22,0,0,0,0,0,0,37,22,2
COc1cccc(C2=C(Nc3cccc(Cl)c3)C(=O)NC2=O)c1 [SB-341556],11,0,5,0,28,24,25,11,1,0
O=C1NCCc2[nH]c(-c3ccncc3)cc21,15,92.7,0,58,4,35,8,23,16,27
CS(=O)(=O)Nc1ccc(-c2ccnc3[nH]ccc23)cc1 [GSK993273],0,94.1,0,86,17,55,35,29,19,54
O=C(Nc1ccccc1)c1cccc(Oc2ccc3nccn3n2)c1,0,10,0,16,0,100,9,46,24,0
Cl.Nc1n[nH]c2cc(-c3ccccn3)ccc12 [GSK2189892],15,0,26,0,29,0,0,0,0,0
C[C@@H]1CNc2c(sc3ccc4nc(-c5ccncc5)ccc4c23)C(=O)N1,33,98.7,0,0,0,0,4,0,10,33
CN1CCN(CCCNc2nccc(-c3c(-c4ccc(F)cc4)nn4cc(C(N)=O)ccc34)n2)CC1 [GW622475],13,0,19,14,28,63,0,100,12,14
Cl.Cl.NC[C@H](CC1CCCCC1)NC(=O)c1ccc(-c2ccnc3[nH]ccc23)s1 [GSK1581428],82,79,84,67,23,12,83,0,57,21
Cn1ccc2ncnc(Oc3ccc(NC(=O)Nc4cccc(C(F)(F)F)c4)c(Cl)c3)c21,2,0,0,2,0,86,13,16,0,27
C[C@@H](Oc1cc(-n2cnc3ccc(-c4ccncc4)cc32)sc1C(N)=O)c1ccccc1Cl [GSK483724],20,0,25,5,40,0,34,0,39,0
COC(=O)c1cccc(NC(=O)NC2CCN(c3ccnc(Nc4cc(OC)c(OC)c(OC)c4)n3)C2)c1 (centres unmarked) [GSK1379767],0,0,0,30,21,5,7,1,9,29
